Our source for the growth inhibition values is PubChem BioAssay (NCI).

About 79,000 compounds went through this panel and 15% of them were active in at least one assay; those are over-represented in the sample as a whole. Unmarked numbers belong to inactive results. Active and inactive are the calls of the source. Rule as the data show it: active = growth inhibition above about 70%; inactive = the rest.

The nature of this experiment: NCI Yeast Anticancer Drug Screen. Data for the rad52 strain (AID 147).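 Also: 0% = growth of vehicle-treated control cultures.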 The settings on record: S. cerevisiae rad52 mutant growth inhibition, stronger effect = higher value. The procedure: Growth inhibition of yeast strains with defined genetic alterations is measured as a screen for potential anti-cancer activity. Selected strains with alterations in DNA damage repair or cell cycle control were exposed to compounds and growth inhibition was measured relative to vehicle treated controls. The strain used in this assay is rad52

Regarding `COc1ccc(NC(=O)CC2SC(=Nc3ccccc3C)NC2=O)c([N+](=O)[O-])c1` (stereo not given), the growth inhibition is 0% (at 1.2 µM); -2% (at 3.7 µM); 2% (at 11.0 µM); 13% (at 33.0 µM); 75% (active) (at 100.0 µM).

In the case of `O=C1CSC(c2cccc(Cl)c2)N1c1ccc(-c2ccc(-n3c(-c4ccccc4)nc4ccccc4c3=O)cc2)cc1` (stereo not given), the growth inhibition by setting is: (at 1.2 µM) 1%; (at 3.7 µM) 5%; (at 11.0 µM) 8%; (at 33.0 µM) 7%; (at 100.0 µM) 18%.

Regarding `O=C(NNc1ccccc1)C(O)C(O)C(O)C(O)C(O)CO` (stereo not given), the growth inhibition was 3% (at 1.2 µM); 11% (at 3.7 µM); 29% (at 11.0 µM); 53% (at 33.0 µM); 93% (active) (at 100.0 µM).

Take `O=c1nc2n(Cc3ccccc3)c3ccccc3nc-2c(=O)[nH]1`: the growth inhibition reads like this: (at 1.2 µM) 0%; (at 3.7 µM) 2%; (at 11.0 µM) 6%; (at 33.0 µM) 4%; (at 100.0 µM) 4%.

Consider `Nc1ccn(C2OC(COP(=O)(O)O)C(O)C2O)c(=O)n1` (stereo not given), for which the growth inhibition by setting is: (at 1.2 µM) -1%; (at 3.7 µM) 0%; (at 11.0 µM) 3%; (at 33.0 µM) 5%; (at 100.0 µM) 6%.

Regarding `CCCOC(=O)C(F)C(Br)C(=O)OCCC` (stereo not given), the growth inhibition (at 1.2 µM) is 38%; the growth inhibition (at 3.7 µM) was 89% (active); the growth inhibition (at 11.0 µM) is 96% (active); the growth inhibition (at 33.0 µM) is 96% (active); the growth inhibition (at 100.0 µM) was 99% (active).

`Cc1cc(C)nc(NS(=O)(=O)c2ccc(Nc3c4ccccc4nc4c(C(=O)NCCO)cccc34)cc2)n1`: the growth inhibition reads like this: (at 1.2 µM) -2%; (at 3.7 µM) -1%; (at 11.0 µM) 2%; (at 33.0 µM) 21%; (at 100.0 µM) 59%.

Regarding `Cc1ccc([N+]2=NC(c3ccccc3)=NN(c3ccccc3)C2)cc1`, the growth inhibition was 9% (at 1.2 µM); 15% (at 3.7 µM); 19% (at 11.0 µM); 90% (active) (at 33.0 µM); 96% (active) (at 100.0 µM).
